tim10-1 inh: tim10-1 yeast growth inhibition. S. cerevisiae tim10-1 ts strain growth, BacTiter-Glo, 24 h. inhibition, % at 20 µM. hit rate 2.2% among 330,000;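 active = inhibition of at least 40%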;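 note: mutant grown at 25 °C; 0% = DMSO wells with yeast and 100% = wells holding no yeast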
TIM10 inh: inhibits growth of TIM10 yeast strain; S. cerevisiae TIM10 strain growth, BacTiter-Glo luminescence, 24 h; inhibition, % at 10 µM; hit rate 1.4% among 330,000;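 active = inhibition of 40% or more at the single tested concentration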;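 note: wild-type TIM10 isogenic control strain grown at permissive 25 °C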
PfHsp90 set2: growth inhibition of yeast expressing Plasmodium Hsp90 | S. cerevisiae expressing PfHsp90, BacTiter-Glo ATP, 48 h; yeast lacking PDR1 and PDR3 efflux regulators | inhibition, % at 9.4 µM | hit rate 0.32% among 310,000 | AID 504621;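 active = every replicate shows inhibition above about 80%, whatever the replicate mean, limit read from the data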;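 note: 0% = DMSO neutral controls and 100% = 20 µM radicicol positive controls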
tim23-1 inh: tim23-1 yeast growth inhibition. S. cerevisiae tim23-1 growth, BacTiter-Glo luminescence, 24 h. inhibition, % at 20 µM. hit rate 1.3% among 330,000;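 active = growth inhibition of the mutant yeast at or above 50%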;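 note: temperature-sensitive mutant grown at 25 °C; plate controls were DMSO-treated mutant yeast for no effect and medium wells lacking yeast for full effect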
SKKanGAS inh: SKKanGAS growth inhibition. inhibition, % at 7.5 µM. S. pyogenes SKKanGAS, kanamycin growth, BacTiter-Glo, 6 h. hit rate 1.3% among 300,000;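 active = mean replicate score, as percent of positive control median, at least 50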;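 note: strain carries kanamycin resistance gene driven by streptokinase promoter and grows in 40 µg/ml kanamycin; loss of luminescence reflects streptokinase promoter inhibition or plain growth inhibition; 0% = median of DMSO wells and 100% = positive control at its reference dose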
tim10-1 confirm: tim10-1 yeast growth inhibition, confirmed; hit rate 56% among 7,400; shares compounds with tim10-1 inh; AID 463213; inhibition, % at 20 µM; S. cerevisiae tim10-1 ts strain growth, BacTiter-Glo, 24 h;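 active = inhibition of yeast growth at or above a set limit in either of two repeat tests at 20 µM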;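 note: tim10-1 mutant grown at permissive 25 °C to find synthetic lethal compounds; 0% = DMSO yeast wells and 100% = medium wells without yeast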
* = called active by the depositor; ? = inconclusive; / = no result shown. Sampled rows, rich in hits. Any-hit rate of the full collection: about 4.4%.

SMILES | tim10-1 inh | TIM10 inh | PfHsp90 set2 | tim23-1 inh | SKKanGAS inh | tim10-1 confirm
COc1cc2c(cc1OC)n(CC(=O)NC1CCCCCC1)n1c(C)cc(=O)nc21 | 6 | 9 | -7 | 2 | -1 | /
COc1cccc(/C=N/NC(=O)C(=O)NCc2ccco2)c1O | 58* | 31 | -8 | 37 | 3 | 14
COc1ccc(-c2cc(C(=O)N3CCCC3)no2)cc1 | 8 | -13 | -27 | 14 | -1 | /
Cc1cc(Oc2cccc3c2S(=O)(=O)N(C2CCCC2)CC(COCc2ccccc2)O3)cc(C)c1C (centres undefined) | / | / | 7 | / | / | /
COc1ccc(OC)c(S(=O)(=O)N2C(C)CCCC2C)c1 (centres undefined) | 42* | 13 | 3 | 30 | -4 | 22
O=C(O)C/C(=C\c1cccc(NC(=O)c2ccccc2Cl)c1)c1nc2ccccc2s1 | 1 | -14 | -58 | -1 | 10 | /
O=C(NCCc1ccccn1)c1nc(Cn2ccc([N+](=O)[O-])n2)no1 | 9 | 3 | -18 | 8 | 1 | /
CCCn1nc(C(=O)NNC(=O)c2cccc(C)c2)c2ccccc2c1=O | 4 | 0 | -14 | 19 | / | /
CCCCN1C(=O)C2(NNc3ccccc3O2)c2ccccc21 (centres undefined) | 43* | 31 | 6 | 33 | 11 | 19
O=C(COC(=O)c1cc(=O)[nH]c2ccccc12)NCCc1ccccc1 | -6 | -2 | 4 | -1 | / | /
CC(OC(=O)/C=C/c1ccc2ccccc2n1)C(=O)NCc1ccccc1 (centres undefined) | 41* | 36 | 0 | 32 | -8 | 22
O=S(=O)(c1cccc(F)c1)N1CCN(c2nc(-c3cccnc3)nc3ccccc23)CC1 | 14 | 34 | -26 | 40 | / | /
S=C(Nc1ccc(Cl)cc1)N(CCCN1CCOCC1)Cc1cccs1 | 41* | -15 | -3 | 17 | 0 | 8
Cc1ccc(C(=O)COC(=O)C2CC(=O)N(c3nc(-c4ccccc4)cs3)C2)cc1 (centres undefined) | 40* | 31 | -14 | 11 | 11 | 29
CCN(CC)S(=O)(=O)c1ccc(C)c(NC(=O)/C=C/c2cccs2)c1 | 45* | 28 | 4 | 28 | -3 | 30*
N#C/C(=C\c1cc(Cl)ccc1O)C(=O)NC1CCCCC1 | 27 | 22 | -8 | 31 | 9 | /
Cc1cc(C)cc(NC(=O)CN2CCC(C(=O)c3ccccc3)CC2)c1 | -8 | 18 | 0 | 15 | 1 | /
Cc1ccc(CNC(=O)c2ccc(Cl)c(S(N)(=O)=O)c2)n1C | -11 | 9 | 10 | 4 | -1 | /
O=S(=O)(N/N=C1/CC(c2ccccc2)Oc2ccccc21)c1ccc(Br)cc1 (centres undefined) | 41* | 29 | / | 29 | 36 | 29*
Cc1ccccc1-c1nc(CN2CCN(C(=O)c3ccco3)CC2)c(C)o1 | 7 | 9 | -26 | 18 | -2 | /
COc1ccc(/C=C2\SC(N3CCCCC3)=NC2=O)cc1 | 47* | 31 | -10 | 46 | -6 | 44*
CCOC(=O)N1CCC(N2Cc3cccc(C(=O)Nc4ccc(CC)cc4)c3C2=O)CC1 | 39 | 30 | / | 29 | 35 | /
CCC(Oc1ccccc1)C(=O)Nc1ncc([N+](=O)[O-])s1 (centres undefined) | 42* | 19 | -42 | 47 | 9 | 55*
C=CCNC(=S)NNc1nc2c(c(=O)[nH]1)C1(CCCCC1)Cc1ccccc1-2 | 52* | 39 | -12 | 31 | 12 | 42*
CN(C)c1cc2c3ccccc3n(C)c2cc1N | / | / | 5 | / | / | /
SMILES | tim10-1 inh | TIM10 inh | PfHsp90 set2 | tim23-1 inh | SKKanGAS inh | tim10-1 confirm
Cc1ccc2nc(-c3ccncc3)cc(-c3ccccc3)c2c1 | 33 | 28 | -8 | 42 | -7 | /
CN(CC(=O)O/N=C(\N)c1ccc([N+](=O)[O-])cc1)S(=O)(=O)c1ccc2ccccc2c1 | 45* | 34 | / | 34 | 4 | 47*
CCCOc1cccc(-c2cc(C(=O)NNC(=S)NCC)c3ccccc3n2)c1 | 54* | 33 | 6 | 24 | -17 | 50*
CC(=O)c1sc(N/N=C\c2c(O)ccc3ccccc23)nc1C | 42* | 10 | 11 | 23 | 50* | -10
CSc1cccc(NC(=O)c2ccc(CN3CCc4ccccc4C3)cc2)c1 | 9 | 16 | 3 | 4 | 13 | /
Cc1cccc(-n2nc(C(=O)c3ccco3)cc(-c3nc4ccccc4[nH]3)c2=N)c1 | 50* | 27 | 4 | 17 | ? | 25
CCCN1C(=O)c2ccc(C(=O)Nc3cc(C)ccc3O)cc2C1=O | 44* | 3 | 26 | 48 | 2 | 25
CC(=O)Nc1ccc2c(c1)-c1ccc(F)cc1C2 | / | / | -8 | / | / | /
CC1=CC(C)(C)Nc2ccc(OC(=O)CN3C(=O)c4ccccc4C3=O)cc21 | 47* | 16 | 15 | 42 | -2 | 32*
O=C1N[C@H](C(=O)O)CS1 | 2 | 6 | / | 2 | 0 | /
O=C(/C=C/c1ccco1)Nc1ccc2c(c1)OCCO2 | -27 | -11 | -6 | 4 | / | /
Cc1ccc2occ(/C=C/C(=O)c3ccccc3O)c(=O)c2c1 | 48* | 17 | -30 | 38 | -6 | 33*
Cn1ccnc1-c1ccc(-c2nccn2C)cc1 | 12 | -5 | -2 | 13 | 0 | /
CC[C@]12C(=O)N(C)C[C@H]([C@@H]3C(=O)N(C)C(=O)[C@@H]31)N2C(=O)c1ccc(C(C)(C)C)cc1 | / | / | 5 | / | / | /
CC(C)(C)OC(=O)N1CCC(NC(=O)c2ncn(Cc3ccccc3)c2C(=O)NC2CCN(C(=O)OC(C)(C)C)CC2)CC1 | 4 | 15 | 18 | 1 | / | /
COc1ccccc1-n1cc(-c2ccccc2)[nH]c1=S | 11 | 31 | -11 | 46 | -3 | /
CCn1c2c(c3cc(OCC(C)C)ccc31)CCCC2=O | -6 | -6 | -28 | 17 | -8 | /
COc1ccc(-c2[nH]c(-c3ccc4c(c3)OCO4)nc2-c2ccccc2)cc1 | 54* | 22 | 59 | 49 | 25 | 28
NC(=O)CSc1nnc(SCc2ccc(F)cc2)s1 | -5 | -15 | -50 | 4 | -8 | /
COc1ccccc1CNC(=O)c1ccccc1C(=O)NC(CC(C)C)C(=O)NCc1ccccc1OC (centres undefined) | 8 | 0 | -3 | 5 | -3 | /
CC(=O)c1sc(Nc2nc3cc4c(cc3s2)OCO4)nc1C | / | / | / | / | 24 | /
Cc1ccc2cc(C)c3nnc(SCC(=O)c4cccs4)n3c2c1C | 40* | 16 | 5 | 38 | 3 | 15
Cc1cccc(C(=O)O/N=C(/c2ccccc2)c2ccncc2)c1 | 41* | 31 | / | 37 | -3 | 42*
COC(=O)C12CCC(C)(c3nc4ccccc4nc31)C2(C)C (centres undefined) | 27 | 20 | 34 | 8 | 1 | /
O=C(/C=C/c1cccc([N+](=O)[O-])c1)NCCSCc1ccc(Cl)cc1 | 45* | 25 | 8 | 28 | 5 | 22
CCOC(=O)c1ccc(Oc2cn[nH]c2-c2ccc(O)cc2O)cc1 | 22 | 1 | -6 | 17 | 46 | /
